The source of these data is the supplement of paper PMC5641865, “A screen for kinase inhibitors identifies antimicrobial imidazopyridine aminofurazans as specific inhibitors of the Listeria monocytogenes PASTA kinase PrkA” (The Journal of Biological Chemistry, 2017).

± gives the standard deviation of the averaged measurements.
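Also: End-point A600 read in BHI broth at 37 °C with 2% DMSO, inhibition computed as (1 − OD with compound plus ceftriaxone ÷ OD with ceftriaxone only) × 100.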

The subject of this test is Listeria monocytogenes 10403S. Briefly: growth inhibition relative to ceftriaxone-alone control; higher = stronger potentiation of ceftriaxone growth inhibition. As to conditions: 10 µM; ceftriaxone 1 ug/ml; 12 h.
Regarding `C[C@@H]1CN(CC(=O)Nc2ccc3c(c2)Cc2cccc(-c4cc(=O)cc(N5CCOCC5)o4)c2S3)C[C@H](C)O1`, the growth inhibition turned out to be 27.5 ± 4.1%.
Next, `CN(c1ccc(NC(=O)Nc2ccc(OC(F)(F)F)cc2)cc1)c1ccnc(Nc2cccc(S(N)(=O)=O)c2)n1`: -3.28 ± 2%.
Next, `CCn1c(-c2nonc2N)nc2c(C#CC(C)(C)O)nc(OC[C@H](N)c3ccccc3)cc21`: 66.2 ± 2.7%; `NS(=O)(=O)c1cccc(Nc2cc(-c3ccc(F)cc3)n[nH]2)c1`: -5.13 ± 10%; `CCCN1CCC(Oc2cc(Nc3nc(Nc4cccc(F)c4C(N)=O)c4cc[nH]c4n3)c(OC)cc2Cl)CC1`: -13.1 ± 20%.
The result for `COc1cccc2cc(-c3nc([C@H]4CC[C@H](C(=O)O)CC4)n4ncnc(N)c34)[nH]c12` reads 16.8 ± 14%; that for `COc1cccc(-n2ncc3c(N/N=C/c4ccc(S(C)(=O)=O)cc4)ncnc32)c1`, -2.76 ± 9.3%.
Turning to `CC(=O)NCc1cccc(C#Cc2cncnc2Nc2ccc(OCc3cccc(F)c3)c(Cl)c2)c1`, the growth inhibition was -1.26 ± 2.3%.
The result for `COc1cccc(-c2c[nH]c3c(N/N=C/c4ccncc4)ncnc23)c1` reads -10.6 ± 14%; that for `c1cncc(CN2CCC(n3ncc4c(N5CCOCC5)nc(-c5ccc6[nH]ccc6c5)nc43)CC2)c1`, 37.1 ± 17%; that for `COc1ccc2ncn(-c3cc(O[C@H](C)c4ccccc4Cl)c(C(N)=O)s3)c2c1`, 1.82 ± 0.29%.
The result for `CC1=C(C(=O)Nc2ccc3[nH]ncc3c2)C(c2ccc(F)cc2)N=C(c2ccc(C(F)(F)F)nc2)N1` (configuration not stated) reads 4.07 ± 7.3%; that for `O=C(Nc1cc(C(F)(F)F)cc(C(F)(F)F)c1)c1cc(Cl)ccc1O`, 97.6 ± 0.39%; that for `N#CC[C@H](C1CCCC1)n1cc(-c2ncnc3[nH]ccc23)cn1`, 10.6 ± 1.1%.
The result for `O=C(Nc1n[nH]c2nnc(-c3cccnc3)cc12)C1CC1` reads -0.393 ± 1.3%; that for `CC(C)NC[C@@H](C(=O)N1CCN(c2ncnc3c2[C@H](C)C[C@H]3O)CC1)c1ccc(Cl)cc1`, 23.5 ± 8.6%; that for `COc1ccc(-c2oc3ncnc(N)c3c2-c2ccc(NC(=O)Nc3cc(C(F)(F)F)ccc3F)cc2)cc1`, -3.49 ± 7.6%.
Regarding `COc1cc2ncnc(Nc3cccc(Cl)c3)c2cc1OC` [AG-1478 (Tyrphostin AG-1478)], the growth inhibition is 31.5 ± 11%.
The result for `Cc1cnc(NC(=O)Nc2cc(Br)c(C)cc2OC[C@@H]2CNCCO2)cn1` reads 61.8 ± 50%.
The result for `COc1ccc(CNC(=O)c2ccc(-c3cc(-c4nnc(C)o4)ccc3C)cc2)cc1` reads 9.02 ± 3.7%.
The result for `NS(=O)(=O)c1ccc(Nc2cc(-c3ccc(O)c(F)c3)n[nH]2)cc1` reads 10.1 ± 4.6%; that for `CC[C@H](Nc1ncnc2[nH]cnc12)c1nc2cccc(F)c2c(=O)n1-c1ccccc1`, 21.7 ± 23%.
